The source made the active and inactive calls. Calls come from the whole dose curve; as a rule, active = well fitted inhibition curve with a large enough effect; inconclusive = small, poorly fitted or top-dose-only effect; inactive = no such curve, though single readings can be large or run the other way.
Experiment: qHTS assay for measurement of the activity of small molecule inhibitors on Zika virus induced Caspase-3 activity in human astrocytoma cells (AID 1224859);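 for activity change, negative = inhibition: plate controls were ZIKV-infected untreated cells for no effect and uninfected cells for full effect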
Conditions: SNB-19 ZIKV-induced caspase-3/7, luminescence, 6 h; series mostly up to 45.7 µM; activity change, negative = inhibition: at the top concentration
Summary of the method: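 Percent inhibition of virus-induced caspase-3/7 signal is calculated against uninfected and ZIKV-infected control cells. Cells are SNB-19, infected at 2 FFU/cell for 6 h after 1 h compound exposure.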
In the case of `Cc1nc2c(OCc3ccccc3)cccn2c1CC#N`, the “activity change, negative = inhibition” value is reported as -6.27% (inactive).
For `CCCn1c(=O)c2c(ncn2C)n(CCC)c1=O`, the “activity change, negative = inhibition” value was -7.12% (inactive).
In the case of `COc1cccc(OC)c1OCCNCC1CSc2ccccc2O1` (configuration not stated), the “activity change, negative = inhibition” value is reported as -3.52% (inactive).
In the case of `O=c1ccc2c(OCCCCc3ccccc3)c3ccoc3cc2o1`, the “activity change, negative = inhibition” value is reported as 2.68% (inactive).
For `C[C@]12C=CC(=O)C=C1CC[C@@H]1C2=CC[C@]2(C)[C@@H](C(=O)CN3CCN(c4cc(N5CCCC5)nc(N5CCCC5)n4)CC3)CC[C@@H]12`, the “activity change, negative = inhibition” value was -2.12% (inactive).
For `CC1CCN=C(N)S1` (configuration not stated), the “activity change, negative = inhibition” value was 1.77% (inactive).
In the case of `N#CC(=C(\N)Sc1ccccc1N)/C(C#N)=C(/N)Sc1ccccc1N`, the “activity change, negative = inhibition” value is reported as -11.1% (inactive).
In the case of `CN1CCC2(CCN3CCc4c(oc5ccccc45)C3C2)N(C)C1=O` (configuration not stated), the “activity change, negative = inhibition” value is reported as -11.6% (inactive).
In the case of `NC[C@@H]1O[C@H](c2ccccc2)Cc2c1ccc(O)c2O`, the “activity change, negative = inhibition” value is reported as 7.41% (inactive).
For `Cc1nc(N=Nc2ccc(S(=O)(=O)O)cc2S(=O)(=O)O)c(COP(=O)(O)O)c(C=O)c1O`, the “activity change, negative = inhibition” value was -0.747% (inactive).
With `CCCc1c(OCCCOc2ccc(OCC(=O)O)cc2)ccc(C(C)=O)c1O` the “activity change, negative = inhibition” value was -5.44% (inactive).
In the case of `O=C(O)C1=CCNCC1`, the “activity change, negative = inhibition” value is reported as -13.5% (inactive).
For `NOCC(=O)O`, the “activity change, negative = inhibition” value was 7.29% (inactive).
In the case of `C=CCN1CCc2c(cc(O)c(O)c2Cl)C(c2ccccc2)C1` (configuration not stated), the “activity change, negative = inhibition” value is reported as -2.52% (inactive).
With `N#C/C(=C\c1ccc(O)c(O)c1)C(=O)NCCc1ccccc1` the “activity change, negative = inhibition” value was 11.5% (inactive).
For `CC[C@H](NC(=O)c1c(C)c(-c2ccccc2)nc2ccccc12)c1ccccc1`, the “activity change, negative = inhibition” value was -3% (inactive).
In the case of `Nc1ccc(-c2ccc3ccccc3n2)cc1`, the Potency is reported as 7.08 µM (active).
Potency is the fitted concentration of half-maximal effect.
